In PubChem BioAssay AID1240 (Sanford-Burnham Center for Chemical Genomics, 2008):
In all, about 50,000 compounds went through this assay and about 800 (1.6%) showed an effect of 50% or more. The sample holds strong results, similar compounds and a random draw of the others, so the mix is not that of the screen.

These molecules were tested against Bcl-2-like protein 10 (Homo sapiens) (UniProt Q9HD36) (assay: Phenotype converters, Bcl-B/TR3 peptide binding displacement, primary biochemical FP (AID 1240;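 note: 0% = Bcl-B with tracer peptide and DMSO and 100% = tracer peptide lacking Bcl-B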)). Conditions: GST-Bcl-B / FITC-TR3 peptide fluorescence polarization; stronger effect = higher value; compound at 3.75 mg/L.
Chain of Bcl-2-like protein 10 (Homo sapiens) (Q9HD36 whole entry, looked up): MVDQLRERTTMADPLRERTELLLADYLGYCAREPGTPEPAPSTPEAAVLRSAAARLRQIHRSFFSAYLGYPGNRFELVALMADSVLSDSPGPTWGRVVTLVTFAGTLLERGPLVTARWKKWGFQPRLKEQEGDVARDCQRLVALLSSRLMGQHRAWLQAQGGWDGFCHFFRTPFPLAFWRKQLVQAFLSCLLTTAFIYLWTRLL
With `O=C1/C(=C/C2CC=CCC2)SC(=S)N1C1CCS(=O)(=O)C1` (stereo not given) the displacement was 9.6%.
For `CCOC(=O)C1=C(C)N=c2s/c(=C\c3ccc(C)o3)c(=O)n2C1c1cccc(OC)c1` (stereo not given), the displacement was 73.3%.
Molecule `O=C(O)CCCCCCCCCCN1C(=O)/C(=C/c2cccc(Br)c2)SC1=S` has a displacement of -3.4%.
Work on `CC(=O)c1ccc(NC(=O)c2ccc(-c3ccc(Cl)cc3Cl)o2)cc1` yielded a displacement of -1.3%.
For `CCOC(=O)C1=C(C)N=c2s/c(=C\c3ccc(OC)c(OC)c3OC)c(=O)n2C1c1ccc(Cl)cc1` (stereo not given), the displacement was 152%.
Work on `CN(C)c1ccc(C=Nn2cnnc2)cc1` yielded a displacement of -7.2%.
`O=C(Nc1ccc(-c2nnc(-c3ccccc3)o2)cc1)c1cccs1` was tested, and the displacement was 15.3%.
Molecule `COc1ccc(C2CC(C(F)(F)F)n3ncc(C(=O)Nc4ccc(F)cc4F)c3N2)cc1OC` (stereo not given) has a displacement of -1.7%.
With `CC(=O)Nc1ccc(NC(=O)CSc2ccccn2)cc1` the displacement was -2.6%.
In the case of `CCc1ccc2oc(-c3ccc(C)c(NC(=O)c4cc(OC)cc(OC)c4)c3)nc2c1`, the displacement was 13.4%.
`NC1=NC(=O)/C(=C\C=C\c2ccccc2)S1` gave a displacement of 154%.
With `Cc1cc(C)cc(N2C(=O)NC(=O)/C(=C\c3cn(C)c4ccccc34)C2=O)c1` the displacement was 144%.
`O=C(/C=C/c1cccc(C(F)(F)F)c1)Nc1cccc([N+](=O)[O-])c1` showed a displacement of 20.4%.
`CCOc1ccc(NC(=O)CC2S/C(=N\N=C\c3ccc(O)c(OC)c3)NC2=O)cc1` (stereo not given) was tested, and the displacement was 9.6%.
Work on `Cc1ccc(C2=N/C(=C\c3ccccc3)C(=O)O2)cc1` yielded a displacement of -7.3%.
Work on `COc1ccc(N)cc1-n1c(C)ccc1C` yielded a displacement of 42.5%.
For `Nc1nc(SCc2ccc(Cl)cc2)nc2sc3c(c12)CCN(Cc1ccccc1)C3`, the displacement was 16.8%.
For `COc1cccc(C(=O)Nc2ccc(-c3nc4ccccc4o3)c(O)c2)c1`, the displacement was -23.2%.
`N#Cc1c(-c2ccccc2)cc(-c2ccc(Br)cc2)nc1N` was tested, and the displacement was 8.8%.
Work on `COc1cc(OC)cc(-c2nc3ccc(C)cc3c(=O)o2)c1` yielded a displacement of -17.8%.
With `COc1ccc(/C=C2\N=C(c3ccccc3I)OC2=O)cc1` the displacement was -2.3%.
In the case of `Brc1ccc2c(c1)Nc1nc3nonc3nc1N2`, the displacement was 3.9%.
`CCOC(=O)C1=C(O)/C(=C/c2ccc(O)cc2)SC1=Nc1ccc([N+](=O)[O-])cc1` gave a displacement of -9.8%.
For `CC(C(=O)NN)C1=NC(C)(C)Cc2ccccc21` (stereo not given), the displacement was -17.7%.
Work on `O=C(CSc1nc2ccc([N+](=O)[O-])cc2s1)N1CCOCC1` yielded a displacement of 1.4%.
Work on `O/N=C\c1ccc(-c2ccc(Cl)c(Cl)c2)o1` yielded a displacement of -7.3%.
`O=C(c1ccccc1Cl)N1CCN(c2c(Cl)cccc2[N+](=O)[O-])CC1` was tested, and the displacement was 8.5%.
`CCC1=NN2C(=N)/C(=C/c3ccc(-c4ccc(C)c(Cl)c4)o3)C(=O)N=C2S1` showed a displacement of 3.9%.
`OC(COCc1ccc2c(c1)OCO2)CN1CCC(Cc2ccccc2)CC1` (stereo not given) showed a displacement of 0.1%.
With `CC(C)c1ccc(N2C(=O)NC(=O)/C(=C/c3cn(C)c4ccccc34)C2=O)cc1` the displacement was 145%.
